This note sets out measurements from PubChem BioAssay (EPA / NIEHS).

Values joined by “and” are separate entries in the source; they are usually repeats but may differ in a detail not shown here. Equal values may be shown once. Inconclusive results are not listed. Active and inactive are the calls of the source. Rule for the calls: active = hit-call score of the fitted dose curve at least 0.9, where 1 is the maximum; inconclusive = response in the unintended direction; inactive = score below 0.9.

The experiment concerns frog Estrogen Receptor (ER2), gene 100174814. As to the kind of experiment: ATG_frER2_XSP2: Attagene TRANS-FACTORIAL Multi-Species (XSP2) HepG2 Assay for frog Estrogen Receptor (ER2) (AID 2283828). As for the experimental part:
ATG_XSP2_multi-species_TRANS is a cell-based, multiplexed assay created by modifying the existing Attagene TRANS-FACTORIAL system to include a panel of nuclear receptors from some or all the following species: human (Homo sapiens), mouse (Mus musculus), frog (Xenopus laevis), zebrafish (Danio rerio), chicken (Gallus gallus), and turtle (Chrysemys picta). The ECOTOX-FACTORIAL format uses HepG2, a human liver cell line, with measurements taken at 24 hours after chemical dosing in a 24-well plate. Xsp2 included 3 nM 6-alpha-fluorotestosterone and 1.5 nM norgestrel to stimulate the androgen receptor.ATG_frER2_XSP2 is one of 29 assay components measured or calculated from the ATG_XSP2_multi-species_TRANS assay. It is designed to make measurements of mRNA induction, a form of inducible reporter, as detected with fluorescence intensity signals by Reverse transcription polymerase chain reaction (RT-PCR) and Capillary electrophoresis technology.The assay endpoint ATG_frER2_XSP2 was analyzed in the positive analysis fitting direction relative to DMSO as the negative control and baseline of activity. Using a type of inducible reporter, measures of mRNA for gain-of-signal activity can be used to understand the reporter gene at the transcription factor-level as they relate to the gene ER. Furthermore, this assay endpoint can be referred to as a primary readout, because this assay has produced multiple assay endpoints where this one serves a reporter gene function. To generalize the intended target to other relatable targets, this assay endpoint is annotated to the nuclear receptor intended target family, where the subfamily is steroidal.
Human liver HepG2 cells are transiently transfected with multiple reporter transcription units (MRTUs) in 6-well plates using FuGene 6 reagent (Roche; 3 ml FuGene/1 mg DNA). The MRTU constructs are regulated by a cis-regulating element (promoter). […] A major difference between the CIS and TRANS system is that in CIS activities of endogenous TFs are measured, whereas the TRANS assay evaluates changes in activities of exogenous, chimeric NR-Gal4 proteins. […] At the end of 24 hour incubation, total RNA was isolated using TriZol reagent (Invitrogen). The isolated RNA is then reverse-transcribed using oligo(dT) primer and Mo-MLV reverse transcriptase (Invitrogen) with DNAse I (Ambion) treatment for 30 min. The one-tenth of the produced cDNA was amplified by PCR using Taq DNA polymerase (Invitrogen) and two reporter sequence-specific primers. The PCR products were fluorescently labeled by primer extension with 6-arboxyfluorescein (6-FAM) 5'-labeled reporter sequence-specific primer (2 min at 95 C, 20 s at 68 C and 10 min at 72 C) and these products were digested with 5U of HpaI (New England Biolabs) for 2h at 37 C. The fragments were purified using Qiaquick PCR columns (Qiagen), analyzed on an ABI 3130xL genetic analyzer (Applied Biosystems) with peak positions identified by using a set of X-rhodamine (ROX)-labeled MapMarker1000 molecular weight standards (BioVentures). The raw capillary electrophoresis data was processed using Attagraph software (Attagene).
`CCN(CC)C(=O)C(C)Oc1cccc2ccccc12` (stereo not given): the AC50 is 25.5 µM (active).
With `COP(=S)(OC)SCn1nnc2ccccc2c1=O`, the compound was called inactive.
Regarding `Cc1c(COC(=O)[C@@H]2[C@H](/C=C(\Cl)C(F)(F)F)C2(C)C)cccc1-c1ccccc1`, the half-maximal activity concentration (AC50) is 100 µM (active).
As for `CC1(C)CCC(=Cc2ccc(Cl)cc2)C1(O)Cn1cncn1` (stereo not given), the concentration at half-maximal activity (AC50) is 63 µM (active).
With `C=C(C)CN(CC)c1c([N+](=O)[O-])cc(C(F)(F)F)cc1[N+](=O)[O-]`, the concentration at half-maximal activity (AC50) is 10.5 µM (active) and 7.61 µM (active).
Regarding `N#Cc1c[nH]cc1-c1cccc2c1OC(F)(F)O2`, the AC50 is 1.22 µM (active) and 859 nM (active).
Turning to `CSC(=O)c1c(C(F)F)nc(C(F)(F)F)c(C(=O)SC)c1CC(C)C`, the AC50 was 5.69 µM (active).
Take `COP(=S)(OC)Oc1ccc([N+](=O)[O-])c(C)c1`: the concentration at half-maximal activity (AC50) is 85.1 µM (active).
Consider `CC1(C)C(C=C(Cl)Cl)C1C(=O)OC(C#N)c1cccc(Oc2ccccc2)c1` (stereo not given), for which the half-maximal activity concentration (AC50) is 63.6 µM (active).
As for `CC(C)NC(=O)N1CC(=O)N(c2cc(Cl)cc(Cl)c2)C1=O`, the result was inactive.

Broadly, the AC50 is the midpoint of the concentration-response curve, whichever way the signal moves.
